Assay results: the supplement of paper PMC3334620
Whole data set: some 33,000 sequences, median “E-score (-0.5 to 0.5)” near -0.054, cut for the highest 2% near 0.39. Many of the other results were omitted from the sample, so the highest values are more common in it than they were.

biological target: Ylr278c (UniProt Q05854); test: PBM E-score (8-mer binding enrichment) (E-score (-0.5 to 0.5)); higher = stronger / more preferred TF binding; conditions: protein concentration: 200 nM; construct: GST-DNA-binding domain
Sequence of UniProt Q05854 (Q05854 whole entry, the tested form may be a part): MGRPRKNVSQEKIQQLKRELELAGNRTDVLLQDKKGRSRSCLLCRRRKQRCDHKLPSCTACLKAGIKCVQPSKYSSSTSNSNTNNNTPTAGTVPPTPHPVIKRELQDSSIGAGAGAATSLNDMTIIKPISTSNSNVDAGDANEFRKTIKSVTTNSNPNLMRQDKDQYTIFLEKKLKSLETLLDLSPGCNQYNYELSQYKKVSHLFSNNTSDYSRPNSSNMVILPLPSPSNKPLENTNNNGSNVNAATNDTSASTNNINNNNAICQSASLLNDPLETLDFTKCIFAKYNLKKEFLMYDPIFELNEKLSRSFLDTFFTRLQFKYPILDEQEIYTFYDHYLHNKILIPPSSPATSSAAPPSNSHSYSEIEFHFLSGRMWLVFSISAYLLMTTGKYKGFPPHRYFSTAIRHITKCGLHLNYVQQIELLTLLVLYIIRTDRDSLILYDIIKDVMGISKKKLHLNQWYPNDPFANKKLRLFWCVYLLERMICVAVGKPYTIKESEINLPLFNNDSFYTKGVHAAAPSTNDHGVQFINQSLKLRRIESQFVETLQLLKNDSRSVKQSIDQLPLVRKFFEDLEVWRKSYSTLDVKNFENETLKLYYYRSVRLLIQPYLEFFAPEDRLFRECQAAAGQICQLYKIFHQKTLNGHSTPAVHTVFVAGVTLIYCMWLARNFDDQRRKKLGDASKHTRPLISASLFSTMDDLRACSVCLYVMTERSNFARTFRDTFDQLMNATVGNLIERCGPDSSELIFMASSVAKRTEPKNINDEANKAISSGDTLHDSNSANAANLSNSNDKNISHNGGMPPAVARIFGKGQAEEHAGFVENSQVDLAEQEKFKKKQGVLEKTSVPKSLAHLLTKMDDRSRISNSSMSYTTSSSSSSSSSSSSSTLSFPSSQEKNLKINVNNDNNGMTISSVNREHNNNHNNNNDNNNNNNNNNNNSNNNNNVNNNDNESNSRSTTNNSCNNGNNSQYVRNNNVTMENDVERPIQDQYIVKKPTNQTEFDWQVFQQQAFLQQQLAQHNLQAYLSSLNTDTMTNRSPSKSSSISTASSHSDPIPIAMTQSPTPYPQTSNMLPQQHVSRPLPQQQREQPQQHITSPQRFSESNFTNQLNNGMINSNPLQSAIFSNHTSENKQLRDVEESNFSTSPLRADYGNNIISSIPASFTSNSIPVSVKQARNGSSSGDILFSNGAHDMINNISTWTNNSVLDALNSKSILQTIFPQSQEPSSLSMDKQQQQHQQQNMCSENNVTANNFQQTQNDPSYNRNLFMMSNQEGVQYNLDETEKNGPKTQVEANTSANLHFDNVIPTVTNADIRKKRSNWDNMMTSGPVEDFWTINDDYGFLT
Procedure: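 Universal 'all 10-mer' protein binding microarrays (Agilent AMADID 015681) probed with GST-tagged S. cerevisiae TFs (full-length or DBD) made by in vitro transcription/translation (PURExpress), about 100-200 nM. Bound TF was detected with fluorescent anti-GST. Each ungapped 8-mer (which stands for itself and its reverse complement) is scored by the PBM enrichment score (E-score), a modified Wilcoxon-Mann-Whitney statistic from -0.5 to +0.5, computed with the Universal PBM Analysis Suite. Scale: above 0.35 generally sequence-specific binding.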

In order of falling “PBM E-score” value:
1. TCCGGAGA  0.483
2. ACCGGAGT  0.481
3. AGTCCGGA  0.476
4. CCCGGAGA  0.476
5. ACCGGAGA  0.475
6. ATTCTCCG  0.474
7. CGCCGGCG  0.463
8. CGGCGCCG  0.461
9. GCCGGAGA  0.459
10. GCCGGAGC  0.452
11. CCCGGAGC  0.452
12. AAAATCCG  0.451
13. ACCGGAGC  0.448
14. GGTCCGGA  0.446
15. CCGGACAA  0.444
16. ACCGGAGG  0.441
17. CCCGGAGG  0.439
18. AGTCTCCG  0.434
19. TCGGACAA  0.434
20. CCGCGCGG  0.433
21. CGTCCGGA  0.43
22. AATATCCG  0.423
23. CCGGATAA  0.417
24. CGTCCGGC  0.407
25. TCGGATAA  0.403
26. CCGCGCCG  0.4
27. GCGGACAA  0.398
28. AATGCGGA  0.396
29. AATATCGG  0.395
30. AGTGCGGA  0.394
31. GGCCGGCA  0.394
32. ATTATCCG  0.393
33. ACGGACAT  0.392
34. CGCCGGCA  0.39
35. CCGGATAC  0.384
36. CAAATCCG  0.381
37. TCGGACCA  0.379
38. CCCGGACC  0.376
39. AGTCCGCA  0.372
40. AGCCGGCG  0.372
41. GGCCGGCC  0.372
42. CCGGACAC  0.371
43. CGCCGGCC  0.367
44. CGGACGCC  0.366
45. CGCCGCCG  0.362
46. CCGGGAGA  0.362
47. CCGGACAG  0.357
48. ACGGACAA  0.355
49. ACCGGATC  0.354
50. CCGTCCCG  0.348
51. CCGGATAG  0.347
52. AGCCGGCA  0.33
53. AGTCCGTA  0.328
54. AGCCGGCC  0.324
55. CATGCGGA  0.317
56. GCGGATAA  0.314
57. GGTCCGTA  0.304
58. GCCGGTGA  0.298
59. ACAACTCC  0.295
60. ACGGATAA  0.293
61. ACCGGGGG  0.293
62. ATCAGCGG  0.29
63. CCGCGCGC  0.28
64. CGGCCGAG  0.279
65. CGTGCGGA  0.279
66. ACCGGATG  0.279
67. GGTCCGCA  0.278
68. ACCGGATA  0.265
69. AAAATCCC  0.263
70. CCGGGAGG  0.261
71. AGTGCGGG  0.258
72. CGTCCGCA  0.246
73. CCCCGAGG  0.245
74. AGTTGCGC  0.233
75. CCGGGAGC  0.228
76. CCGCGCGA  0.216
77. GCGGACAC  0.216
78. CGGCGCCA  0.214
79. AATATCCC  0.211
80. CGTCCGTC  0.208
81. AGGCGCCG  0.206
82. CGCAATTC  0.201
83. ACGGACAC  0.194
84. CCGCGCCC  0.191
85. CGTCCGTA  0.189
86. CCGCGCCA  0.182
87. CATTTTCG  0.173
88. AACTGACC  0.152
89. AGTTCACC  0.126
90. AATATCGC  0.125
91. AATGCGGT  0.116
92. CGGTTGCC  0.109
93. AGTCTCCC  0.102
94. CGACACTA  0.102
95. GATTCGAA  0.102
96. CTAGTTCC  0.0969
97. ATTCTCCC  0.0768
98. ATTATCCC  0.0767
99. CCGTCTCA  0.0735
100. ATTTTAAA  0.0686
101. CCTTTCGC  0.0666
102. AACAAGCA  0.0514
103. ACGGACAG  0.043
104. CGACCACG  0.0345
105. AATATCCA  0.0239
106. AAATCAGT  0.0231
107. TCTGCACA  0.0219
108. ATCCAAGG  0.0179
109. CCCATCTC  0.0175
110. GGATGGGA  0.0151
111. GCAACCAC  0.00041
112. GCGTATAC  -0.00732
113. ATACAGCA  -0.0117
114. CGTAGAAC  -0.0134
115. AATATCGA  -0.0141
116. ACGCATGC  -0.0181
117. CGAGAAAA  -0.0264
118. ACAGGAGA  -0.0277
119. GATAGTGA  -0.0321
120. ACAGGAGT  -0.0336
121. ACTCCCAC  -0.035
122. GGCCTTAA  -0.0388
123. ACTTCACT  -0.0406
124. ATTCTCCA  -0.052
125. TAAGTGAA  -0.072
126. ACAGACCA  -0.0751
127. AGACTAAT  -0.0793
128. CCTGATAC  -0.0837
129. TATGTTCA  -0.0845
130. GTCTACTA  -0.0894
131. TCAGGAGA  -0.0923
132. AGCCTACA  -0.0936
133. GCTCTCCC  -0.0961
134. CCCAACCG  -0.0967
135. ATCAAGGG  -0.1
136. CCAAAGCA  -0.107
137. AAATCAAC  -0.111
138. ACTGGAGC  -0.117
139. AATGAACA  -0.117
140. ACATTGGG  -0.122
141. CCCCTCAG  -0.124
142. CTCTGCTA  -0.128
143. ATGAGGAG  -0.132
144. ATGAGCCC  -0.138
145. TCTACCCA  -0.14
146. TATCCACA  -0.144
147. TAGTCATA  -0.145
148. CATGAAGG  -0.145
149. AATTTGAG  -0.15
150. ATTATCCA  -0.155
151. GTTGTGTA  -0.159
152. CGTGGGCA  -0.16
153. TATATCCA  -0.171
154. TCAAAGCA  -0.174
155. AAAATCGA  -0.177
156. GCTCGTTA  -0.188
157. GCAGGAGC  -0.194
158. GCCAGAGA  -0.194
159. CTAGCAGA  -0.195
160. CTCAAAGA  -0.2
161. CCCACCAG  -0.212
162. TCCAGAGA  -0.212
163. ACCAGAGT  -0.219
164. CCAACTGG  -0.22
165. GCCAGAGC  -0.222
166. TACATTCA  -0.223
167. AGCTTAAG  -0.229
168. TAGGACAA  -0.233
169. CGTCCAGC  -0.233
170. CCCAGAGA  -0.233
171. AAGCTGCC  -0.234
172. AGGCTGCA  -0.242
173. AAGCTATG  -0.249
174. AGTCTCCA  -0.312
